PTK2B oligo ant = Pyk2 (human) oligomerization antagonism. Q14289. Q293 cells, Pyk2 FERM NanoBiT luminescence; stronger effect = lower value. z-score (the deposit names both 25 µM and 10 µM). 99,000 tested, 0.83% active;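 active means Z-score of -3 or lower, scaled per plate to the spread of control and sample wells; inactive means z-score above -3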;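 further: negative z-score means lost luminescence so less FERM oligomerization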
CYP2C9 act = increases human cytochrome P450 2C9 activity; AID 1024; 96,000 tested, 1.4% active; recombinant CYP2C9, luciferin-H conversion, luminescence; stronger effect = higher value; factor 1 = untreated enzyme, 0 = blocked; activation factor at 5 µM; P11712;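 active means activation factor of 2 or more for CYP2C9 at a 5 µM dose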;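 further: 0 = sulfaphenazole-blocked wells and 1 = vehicle-only wells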
Target sequence (P11712 whole entry, looked up): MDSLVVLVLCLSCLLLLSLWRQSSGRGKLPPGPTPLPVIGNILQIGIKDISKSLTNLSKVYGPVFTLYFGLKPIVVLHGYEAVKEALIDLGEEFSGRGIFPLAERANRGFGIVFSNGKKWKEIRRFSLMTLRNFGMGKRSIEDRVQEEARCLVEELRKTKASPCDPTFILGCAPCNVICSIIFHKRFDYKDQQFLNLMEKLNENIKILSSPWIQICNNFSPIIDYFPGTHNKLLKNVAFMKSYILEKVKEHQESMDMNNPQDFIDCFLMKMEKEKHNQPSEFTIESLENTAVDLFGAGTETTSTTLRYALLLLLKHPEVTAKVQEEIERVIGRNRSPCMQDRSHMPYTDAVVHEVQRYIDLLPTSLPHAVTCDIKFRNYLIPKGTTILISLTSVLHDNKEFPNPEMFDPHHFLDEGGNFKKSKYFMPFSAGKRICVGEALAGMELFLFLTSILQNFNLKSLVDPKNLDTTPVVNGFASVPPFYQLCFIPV
CYP2C9 inhib = blocks human cytochrome P450 2C9; P11712; CYP2C9 Supersomes, luciferin-H conversion, luminescence; inhibition, % at 5 µM; 96,000 tested, 20% active;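 active means blocking of liver enzyme CYP2C9 beyond about 50% at 5 µM, limit read from the data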
CYP2C19 act = activators of human cytochrome P450 2C19; 96,000 tested, under 10 active; recombinant CYP2C19, luciferin-H EGE luminescence; stronger effect = higher value; 0 = fully inhibited enzyme, 1 = untreated enzyme; activation factor at 5 µM;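 active means activation factor of at least 2 at 5 µM in the primary screen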;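 further: 0 = wells with 2.5 mM tranylcypromine and 1 = vehicle-only wells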
Cav3 T inh = inhibitors of human Cav3.2 T-type calcium channel. O95180. 100,000 tested, 4% active. B-score at 10 µM. AID 449739. Cav3.2-expressing cells, Fluo-4 calcium fluorescence FDSS; stronger effect = lower value;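 active means single-dose well whose peak fluorescence ratio is a statistical outlier from its plate by either plate-standardised score or position-corrected B-score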
CYP2C19 inh = human CYP2C19 inhibition; inhibition, % at 5 µM; CYP2C19 Supersomes, luciferin-H EGE luminescence, 30 min; P33261; 96,000 tested, 21% active;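 active means CYP2C19 inhibition above a set limit at 5 µM in the primary screen, cut at about 50% in these data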;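 further: plate controls were negative control wells for no effect and 2.5 mM tranylcypromine positive control for full effect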
* hit, by the source's call; . = no result shown. In the library only some 27% were active in any assay of this set; here they are far more common.

SMILES | PTK2B oligo ant | CYP2C9 act | CYP2C9 inhib | CYP2C19 act | Cav3 T inh | CYP2C19 inh
O=C(CSc1nnnn1C1CCCCC1)N1c2ccccc2Sc2ccccc21 | -1.8 | 0.6 | 43 | 1 | -6* | 3
COC(=O)c1ccc(C(NC(=O)OCc2ccccc2)/C(F)=C/[C@@H](C)C(=O)NCc2ccc(OC)c(OC)c2)cc1 (stereo partly drawn) | . | . | . | . | -1.3 | .
CC1=NOC2(C1)N(C)c1ccccc1C2(C)C (stereo not drawn) | 0.51 | 0.8 | 19 | 0.4 | 0.028 | 58*
CC(C)Oc1ccc(C(=O)NC2(C(F)(F)F)NC(=O)N(CCCc3ccccc3)C2=O)cc1 (stereo not drawn) | -1.4 | . | . | . | . | .
O=C(c1cccs1)N1CCC(c2ccccc2)C1 (stereo not drawn) | -0.5 | 0.2 | 81* | 0 | 0.31 | 98*
CC(/C=C1\N=C(SCc2ccccc2)SC1=O)=C\c1ccccc1 | 1.6 | . | . | . | . | .
COc1ccc(CCNS(=O)(=O)c2ccc3c(c2)CC(C)N3C(C)=O)cc1OC (stereo not drawn) | 0.53 | 0.6 | 38 | 0.8 | 0.3 | 25
CC(C)(C)OC(=O)N1CCCC(C(=O)CC#N)C1 (stereo not drawn) | -0.25 | 0.3 | 66* | 0.6 | 0.051 | 37
Cc1nc(SCn2nnc3ccccc3c2=O)c2c(C)c(C)sc2n1 | . | 0.8 | 25 | 0.7 | . | 26
Cc1ccccc1C(=O)c1cccn1CC(=O)NCCN1CCN(c2cccc(C)c2C)CC1 | 1.1 | 0.5 | 46 | 0.2 | -2 | 83*
Cc1ccc(Cn2ccc(=O)c(Cc3c(Cl)cccc3Cl)c2C)cc1 | -0.86 | 0.7 | 30 | 0.6 | -1.7 | 39
COC(=O)[C@@H](NC(=O)Nc1cccc(OC)c1)C(C)C | 0.87 | 1.1 | -6 | 1.1 | 0.25 | -8
Cn1c(NC(=O)c2ccccc2)c(-c2cccs2)c(=O)c2ccccc21 | 0.67 | 0.2 | 84* | 1.1 | 0.005 | -15
O=C(NCc1cccnc1)[C@@H]1CC=C[C@@H]2CCN(Cc3ccccc3)C(=O)[C@@H]21 | . | . | . | . | 0.068 | .
CN(C1CCCCC1)S(=O)(=O)c1ccc(NC(=S)NC(=O)c2cccs2)cc1 | -1.3 | 0.6 | 36 | 0.6 | -5.7* | 44
N#C/C(=C/c1ccccc1)c1nn(CCO)c(N)c1C#N | 0.16 | 0.2 | 77* | 0.1 | 0.24 | 94*
Cc1nn(-c2ccccc2)c2[nH]c(=O)c(CNCc3ccc4c(c3)OCO4)cc12 | -1.2 | 1.2 | -20 | 1.1 | 1.7 | -13
Cc1ccc(-c2csc(C3C(N)=NC(S)=C(C#N)C34CCCCC4)n2)cc1 (stereo not drawn) | -1.8 | 0.1 | 89* | 0.5 | -0.39 | 50
COC(=O)c1ccccc1NC(=O)CN1CCC(n2nnc3cc(F)ccc32)CC1 | -0.02 | 0.8 | 20 | 0.6 | 0.34 | 35
CC(C)OC(=O)c1cccc(C(=O)OCc2ccco2)n1 | -0.33 | 0.8 | 15 | 0.8 | . | 15
CCCc1nc(N2CCCC2)c(C#N)c2c1CCCC2 | -0.25 | 0.3 | 73* | 0.6 | 0.013 | 43
Nc1nc(SCC(=O)N2CCCC2)[nH]c(=O)c1NC(=O)c1ccco1 | . | 0.5 | 46 | 1.2 | 0.045 | -18
Cc1ccc2nc(NCCO)nc(-c3ccccc3)c2c1 | 0.67 | 0.7 | 33 | 0.9 | . | 11
Cc1ccc(CNC(=O)C2CCCN(S(=O)(=O)c3c(C)noc3C)C2)cc1 (stereo not drawn) | -0.17 | 1 | -4 | 1.1 | 0.62 | -13
CCC(=O)N1CCc2cc(S(=O)(=O)CCC(=O)NCCc3ccccc3)ccc21 | 0.46 | 0.5 | 50* | 0.7 | 2 | 35
SMILES | PTK2B oligo ant | CYP2C9 act | CYP2C9 inhib | CYP2C19 act | Cav3 T inh | CYP2C19 inh
Cc1ccc(N2CC(C(=O)Nc3cccnc3)CC2=O)cc1 (stereo not drawn) | -0.01 | 0.6 | 37 | 0.5 | 0.87 | 50
CC1CCCCC1NC(=O)COC(=O)c1ccc(S(=O)(=O)N2CCOCC2)cc1 (stereo not drawn) | 1.2 | 1 | 4 | 1 | 0.37 | -1
Cc1cccc(OC(C)C(=O)N(Cc2cccs2)C2CCS(=O)(=O)C2)c1C (stereo not drawn) | -1.3 | 0.6 | 38 | 0.1 | . | 95*
CCOc1ccc(C(O)C(CN2CCOCC2)c2ccccc2)cc1 (stereo not drawn) | 0.38 | 1 | 1 | 0.7 | 0.66 | 29
CCOC(=O)c1csc(NC(=O)c2ccc(S(=O)(=O)N(CC)CC)cc2)n1 | -0.25 | . | . | . | 0.27 | .
c1cc2ccc3ccc(CN4CCOCC4)c4ccc(c1)c2c34 | 0.1 | 1.5 | -48 | 0.3 | 0.63 | 74*
O=C(CNc1ccc(Oc2ccccc2)cc1)N1CCOCC1 | 0.58 | 1.2 | -18 | 1.1 | 0.69 | -9
COc1cccc(C2=NOC(C(=O)NCCCn3ccnc3)C2)c1 (stereo not drawn) | 0.74 | 0.2 | 82* | 0 | 1.6 | 95*
C=C1CCN([C@@H](Cc2ccccc2)C(=O)NCCCc2ccccc2)S(=O)(=O)c2ccccc21 | . | . | . | . | -4.5* | .
COc1cccc(N(C(=O)c2ccco2)C(C(=O)NC2CCCC2)c2cccnc2)c1 (stereo not drawn) | -0.85 | 0.3 | 65* | 0.3 | 0.92 | 67*
C=C(C)C1CCC(C)=C1COC(=O)Nc1ccccc1 (stereo not drawn) | 0.21 | 0.6 | 37 | 0.8 | -3.8 | 22
CCOC(=O)c1c(NC(NC(C)=O)C(Cl)(Cl)Cl)sc(C(C)=O)c1C (stereo not drawn) | -0.61 | 0.5 | 54* | 0.6 | -2.5 | 38
Cc1ccc(CNC(=O)c2cn(C3CCCCC3)c(=O)c3c2c2ccccc2n3C)o1 | 0.8 | 0.6 | 39 | 0.8 | 0.13 | 24
Cc1ccc(C(C)C)c(OCCNC(=S)Nc2cccc3ccccc23)c1 | -0.76 | 0.2 | 84* | 0.1 | -2.3 | 85*
COc1ccc(C2=Nn3c(nnc3-c3ccccn3)SC2)cc1OC | 1.1 | 0.6 | 36 | 0.4 | -2.1 | 62*
O=C(Nc1ccc(-c2noc(CCc3ccccc3)n2)cc1)c1cccnc1 | -3.3* | 0.5 | 55* | 0.7 | -0.54 | 27
CCC12CN(C(=O)c3ccc(OC)cc3)CC(CC)(CN(C(=O)c3ccc(OC)cc3)C1)C2=O | 0.5 | 0.9 | 9 | 0.4 | 0.75 | 58*
CC(C)N(C(=O)CSc1nc2ccccc2n1-c1ccccc1)C(C)C | -0.79 | . | . | 0.5 | -2.2 | 51*
CCO[C@@H]1OC(C(=O)NCc2ccccc2)=C[C@H](c2cn(C(C)=O)c3ccccc23)[C@H]1CCCO | . | . | . | . | -0.61 | .
COc1cccc(CNC(=O)C(=O)NCC2CCCO2)c1 (stereo not drawn) | 0.78 | . | . | . | 2.1 | .
COc1ccc(-n2nc3c(c2NC(=O)C2CC2)CS(=O)C3)cc1 (stereo not drawn) | -0.37 | 0.9 | 6 | 0.9 | 0.99 | 12
CCN(CC)CCNC(=O)c1cn(CC)c2ccc(S(=O)(=O)N(C)C)cc2c1=O | . | 1.1 | -5 | 1 | -0.28 | -5
CCN(CC)CC(C(=O)N(CC)CC)P(=O)(c1ccccc1)c1ccccc1 (stereo not drawn) | 0.94 | 1.1 | -6 | 1.1 | 0.23 | -10
CCCC(C(=O)NC1CCCC1)N(Cc1ccc2c(c1)OCO2)C(=O)c1snc(C(N)=O)c1N (stereo not drawn) | -1.1 | 0.2 | 83* | 0 | -0.71 | 97*
CCOc1ccc(Cn2c(O)cc(=O)[nH]c2=O)cc1 | -0.2 | . | . | . | -0.57 | .
COc1ccccc1CNC(=O)c1ccc(CS(=O)(=O)c2ccccc2OC)o1 | 2.1 | 0.5 | 52* | 0.8 | 0.97 | 22

From PubChem BioAssay
